Test results published in PubChem BioAssay (Tox21).
Where “and” joins values, the source holds several entries; their conditions need not be identical. Equal values may be shown once. Inconclusive results are not listed. Entries that show only a call come without a potency. More than one record can exist for a structure, and the calls need not agree. Calls of active or inactive are those of the source. Unless noted, calls follow the shape of the full dose curve.

Columns and labels:
[1] = qHTS assay to identify small molecule antagonists of the sonic hedgehog signaling (Shh) pathway (AID 1259369); also: nearly all actives have a fitted effect of over 45% in size; also: potency is read from the fitted curve at half-maximal effect
Procedure, shortened: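 Luminescence readout: firefly Luc under Gli1 response element in 3T3Gli1-Luc cells (NIH/3T3 clone). Antagonist mode, stimulation by conditioned medium; compound exposure 24hr at 37 C, 5% CO2.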

[2] = molecular target: Estrogen receptor beta (Homo sapiens) (UniProt Q92731); assay: qHTS assay to identify small molecule agonists of the estrogen receptor beta (ER-beta) signaling pathway (AID 1259377; active = well fitted activation curve with a large enough effect in the signal ratio in the repeat runs, not every such curve was filed as active; the % refers to the signal ratio; also: potency is read from the fitted curve at half-maximal effect)
Procedure, shortened: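 Reporter cells (HEK293T, ER-beta-UAS-bla) receive compounds or DMSO after a 6 hr pre-incubation. They then incubate 16 hr at 37C/5% CO2, and fluorescence from LiveBLAzer B/G substrate is measured after 2 hours at room temperature.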

[3] = molecular target: Estrogen receptor beta (Homo sapiens) (UniProt Q92731); assay: qHTS assay to identify small molecule antagonists of the estrogen receptor beta (ER-beta) signaling pathway (AID 1259378; active = well fitted inhibition curve with a large enough effect in the signal ratio in the repeat runs, not every such curve was filed as active; the % refers to the signal ratio; also: potency is read from the fitted curve at half-maximal effect)
Procedure, shortened: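 ER-beta-UAS-bla HEK293T (GripTite) cells in 2% charcoal-stripped FBS medium were preincubated 6 hr at 37C, dosed with compound, then stimulated with 1 nM E2 (final) for 16 hr; beta-lactamase reporter read by B/G FRET fluorescence after 2 hr substrate loading.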

[4] = qHTS assay to identify small molecule agonists of the androgen receptor (AR) signaling pathway in the presence of an antagonist - cell viability counter screen (AID 1259379; active = well fitted curve in the direction sought with a large enough effect in the repeat runs; an effect the other way counts as inactive or inconclusive; also: nearly all actives have a fitted effect of over 25% in size; also: potency is read from the fitted curve at half-maximal effect;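 as to activity change, negative = cytotoxicity: MDA-kb2 human breast cancer cells carrying an MMTV luciferase reporter; series mostly up to about 92 µM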)
Procedure, shortened: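 Viability counter screen: CellTiter-Fluor fluorescence, measured in the same wells as the luciferase read-out. MDA-kb2 cells, 3,000/well, with nilutamide at 3.0uM final and compounds at 15 concentrations, 16 hr at 37C, 0% CO2.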

[5] = qHTS assay to identify small molecule agonists of the estrogen receptor beta (ER-beta) signaling pathway - cell viability counter screen (AID 1259380; active = well fitted curve in the direction sought with a large enough effect in the repeat runs; an effect the other way counts as inactive or inconclusive; also: nearly all actives have a fitted effect of over 30% in size; also: potency is read from the fitted curve at half-maximal effect)
Procedure, shortened: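 Luminescence read-out (CellTiter-Glo, 30 min, room temp) taken in the same wells as the beta-lactamase reporter assay; ER-beta-UAS-bla HEK293T cells exposed to DMSO-dissolved compounds for 16 hr at 37C in 2% charcoal-stripped FBS medium.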

[6] = qHTS assay to identify small molecule antagonists of the estrogen receptor beta (ER-beta) signaling pathway - cell viability counter screen (AID 1259382; active = well fitted curve in the direction sought with a large enough effect in the repeat runs; an effect the other way counts as inactive or inconclusive; also: nearly all actives have a fitted effect of over 55% in size; also: potency is read from the fitted curve at half-maximal effect; as to activity change, negative = cytotoxicity: series mostly up to about 92 µM)
Procedure, shortened: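 Luminescent ATP read-out (CellTiter-Glo, 30 min, RT) taken in the same wells as the bla reporter assay. HEK293T ER-beta-UAS-bla cells in 2% charcoal-stripped FBS were exposed to compounds with 1nM E2 for 16 hr at 37C.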

[7] = molecular target: Estrogen receptor (Homo sapiens) (UniProt P03372); assay: qHTS assay to identify small molecule agonists of the estrogen receptor alpha (ER-alpha) signaling pathway in the presence of an antagonist (AID 1259383); also: top concentration of the series differs between compounds; nearly all actives have a fitted effect of over 15% in size
Procedure, shortened: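 Luciferase luminescence (ONE-Glo, 30min at room temperature) measured in VM7Luc4E2 cells after 22hr compound exposure at 15 concentrations, with 10.0nM ICI-182,780 final present; cells express endogenous ER-alpha and carry four EREs upstream of luciferase.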

[8] = molecular target: Thyrotropin receptor (Homo sapiens) (UniProt P16473); assay: qHTS assay to identify small molecule antagonists of the thyroid stimulating hormone receptor (TSHR) signaling pathway (AID 1259385); also: nearly all actives have a fitted effect of over 20% in size; also: potency is read from the fitted curve at half-maximal effect
Procedure, shortened: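 TSHR-HEK293 cells were plated and held 18 h at 37C/5% CO2, then given compound plus Ro20-1724 and stimulated with TSH at 1.5 ng/mL final. After 30 min at room temperature, cAMP was detected with cAMP-d2/anti-cAMP-cryptate (1 h) by fluorescence.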

[9] = qHTS assay to identify small molecule agonists or antagonists of the thyroid stimulating hormone receptor (TSHR) signaling pathway - wild type cell line counter screen (AID 1259384)
Procedure, shortened: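 Wild-type HEK293 cells were plated 18 h at 37 C/5% CO2, pin-dosed with compound plus Ro20-1724 medium, held 30 min at room temperature, then given cAMP-d2 and anti-cAMP-cryptate; fluorescence was read after 1 h. Fifteen concentrations, triplicate.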

[10] = molecular target: Androgen receptor (Homo sapiens) (UniProt P10275); assay: qHTS assay to identify small molecule agonists of the androgen receptor (AR) signaling pathway in the presence of an antagonist (AID 1259381); also: nearly all actives have a fitted effect of over 15% in size
Procedure, shortened: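 Luciferase read-out (ONE-Glo, 30min room temperature) in MDA-kb2 MMTV-reporter cells; agonist mode run in presence of AR antagonist nilutamide, 3.0uM final. Compounds tested as 15-point series, 16hr exposure at 37C, 0% CO2.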

Sequence of Thyrotropin receptor (Homo sapiens) (P16473 whole entry, looked up): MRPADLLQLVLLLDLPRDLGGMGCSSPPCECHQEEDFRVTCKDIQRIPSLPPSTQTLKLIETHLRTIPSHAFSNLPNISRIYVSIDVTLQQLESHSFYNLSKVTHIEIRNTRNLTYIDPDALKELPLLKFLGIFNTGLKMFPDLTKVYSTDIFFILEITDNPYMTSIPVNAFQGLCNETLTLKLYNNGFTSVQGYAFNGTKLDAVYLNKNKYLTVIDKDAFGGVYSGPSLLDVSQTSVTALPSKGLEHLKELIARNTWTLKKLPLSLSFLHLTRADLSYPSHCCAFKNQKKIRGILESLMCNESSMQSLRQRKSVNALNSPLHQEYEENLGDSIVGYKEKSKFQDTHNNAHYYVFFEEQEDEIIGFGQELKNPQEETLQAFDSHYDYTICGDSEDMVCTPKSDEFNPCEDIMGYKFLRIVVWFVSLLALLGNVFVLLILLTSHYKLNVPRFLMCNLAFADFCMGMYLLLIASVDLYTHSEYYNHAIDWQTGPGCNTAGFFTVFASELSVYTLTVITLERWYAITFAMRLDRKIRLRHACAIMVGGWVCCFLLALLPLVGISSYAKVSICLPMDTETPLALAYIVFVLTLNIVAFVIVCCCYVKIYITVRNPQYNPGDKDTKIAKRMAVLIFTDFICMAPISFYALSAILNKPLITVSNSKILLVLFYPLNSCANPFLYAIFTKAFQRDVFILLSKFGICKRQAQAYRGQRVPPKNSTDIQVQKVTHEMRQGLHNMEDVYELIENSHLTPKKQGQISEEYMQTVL
Sequence of Estrogen receptor beta (Homo sapiens) (Q92731 whole entry, looked up): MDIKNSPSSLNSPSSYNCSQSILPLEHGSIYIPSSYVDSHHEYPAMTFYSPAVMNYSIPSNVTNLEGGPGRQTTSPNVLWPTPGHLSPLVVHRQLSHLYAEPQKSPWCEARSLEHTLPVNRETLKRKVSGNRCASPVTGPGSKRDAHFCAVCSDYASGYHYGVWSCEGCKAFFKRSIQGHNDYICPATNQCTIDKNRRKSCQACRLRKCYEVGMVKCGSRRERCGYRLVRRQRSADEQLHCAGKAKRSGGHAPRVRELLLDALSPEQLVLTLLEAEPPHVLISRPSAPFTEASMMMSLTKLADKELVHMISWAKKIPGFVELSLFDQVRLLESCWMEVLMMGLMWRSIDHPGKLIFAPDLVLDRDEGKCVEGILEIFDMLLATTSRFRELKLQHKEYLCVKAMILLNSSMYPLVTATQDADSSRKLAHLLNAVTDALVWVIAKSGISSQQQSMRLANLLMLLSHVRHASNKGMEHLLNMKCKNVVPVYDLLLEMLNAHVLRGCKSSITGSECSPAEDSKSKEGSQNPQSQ
Sequence of Estrogen receptor (Homo sapiens) (P03372 whole entry, looked up): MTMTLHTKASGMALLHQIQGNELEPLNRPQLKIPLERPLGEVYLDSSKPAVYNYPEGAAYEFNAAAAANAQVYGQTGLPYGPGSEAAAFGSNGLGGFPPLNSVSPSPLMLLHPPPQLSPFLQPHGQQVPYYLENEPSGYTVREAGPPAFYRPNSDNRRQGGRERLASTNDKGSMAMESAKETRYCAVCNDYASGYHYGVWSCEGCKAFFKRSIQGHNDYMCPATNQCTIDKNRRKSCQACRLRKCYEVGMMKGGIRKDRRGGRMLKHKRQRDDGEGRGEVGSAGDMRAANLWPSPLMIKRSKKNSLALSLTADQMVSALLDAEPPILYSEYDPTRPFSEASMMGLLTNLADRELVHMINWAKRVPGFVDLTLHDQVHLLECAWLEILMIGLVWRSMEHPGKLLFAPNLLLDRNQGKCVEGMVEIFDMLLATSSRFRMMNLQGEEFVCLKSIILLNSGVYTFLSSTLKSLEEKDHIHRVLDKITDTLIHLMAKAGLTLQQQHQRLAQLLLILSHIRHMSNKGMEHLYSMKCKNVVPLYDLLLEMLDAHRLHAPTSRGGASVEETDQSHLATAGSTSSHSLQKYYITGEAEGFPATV
Sequence of Androgen receptor (Homo sapiens) (P10275 whole entry, looked up): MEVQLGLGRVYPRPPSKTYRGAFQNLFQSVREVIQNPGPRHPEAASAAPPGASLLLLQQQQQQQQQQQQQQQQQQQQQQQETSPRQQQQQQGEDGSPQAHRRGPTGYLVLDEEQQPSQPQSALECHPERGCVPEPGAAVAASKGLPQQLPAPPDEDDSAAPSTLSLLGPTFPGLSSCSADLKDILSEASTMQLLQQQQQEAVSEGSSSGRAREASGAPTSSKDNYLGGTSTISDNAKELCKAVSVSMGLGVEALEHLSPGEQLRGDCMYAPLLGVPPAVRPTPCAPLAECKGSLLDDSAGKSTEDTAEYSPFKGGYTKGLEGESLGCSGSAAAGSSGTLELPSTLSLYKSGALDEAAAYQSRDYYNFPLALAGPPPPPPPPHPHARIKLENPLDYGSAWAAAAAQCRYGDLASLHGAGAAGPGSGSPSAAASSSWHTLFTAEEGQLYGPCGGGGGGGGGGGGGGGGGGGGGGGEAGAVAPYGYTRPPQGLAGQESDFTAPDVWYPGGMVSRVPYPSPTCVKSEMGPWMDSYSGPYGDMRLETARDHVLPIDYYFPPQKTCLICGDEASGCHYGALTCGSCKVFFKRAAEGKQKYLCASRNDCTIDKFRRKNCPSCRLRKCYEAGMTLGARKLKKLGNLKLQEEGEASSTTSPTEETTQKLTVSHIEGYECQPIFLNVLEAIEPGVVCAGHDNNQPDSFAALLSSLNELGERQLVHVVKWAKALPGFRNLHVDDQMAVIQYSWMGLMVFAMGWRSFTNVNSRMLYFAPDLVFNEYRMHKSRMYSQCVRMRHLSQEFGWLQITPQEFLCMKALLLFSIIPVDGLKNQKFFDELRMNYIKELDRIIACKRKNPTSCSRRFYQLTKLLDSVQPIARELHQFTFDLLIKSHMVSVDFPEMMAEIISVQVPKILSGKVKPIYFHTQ

Compound	Potency [1]	Potency [2]	Potency [3]	Potency [4]	activity change, negative = cytotoxicity [5]	Potency [6]	Potency [7]	Potency [8]	Potency [5]	Potency [9]	activity change, negative = inhibition [1]	Potency [10]
O=[Se](O)O	inactive	inactive	inactive	8.64 µM (active)	1.8% [at 19 µM] (inactive)	inactive	inactive	inactive				
CC1=CC(C)(C)Nc2ccccc21	inactive	inactive	inactive	inactive		inactive	inactive		inactive			
O=C(O)CCCC(=O)O	inactive	30 µM (active) and inactive	inactive	inactive		inactive	inactive	inactive	inactive	inactive		
CN(C)CCCN1c2ccccc2Sc2ccc(Cl)cc21	13.7 µM (active) and inactive	inactive	30.6 µM (active) and 21.1 µM (active)	61.1 µM (active)		27.3 µM (active) and 18.8 µM (active)		26.6 µM (active)	19.3 µM (active) and 16.8 µM (active)	inactive		
CCCCCCC(C)O (configuration not stated)	inactive	inactive	inactive	inactive		inactive	inactive		inactive			
CCCCCCCC/C=C\CCCCCCCC(=O)O	inactive	inactive	inactive	inactive		inactive	inactive	inactive	inactive			
CN1CCOCC1	inactive	inactive	inactive	inactive		inactive			inactive			
CNC[C@H](O)c1ccc(O)c(O)c1	17.2 µM (active)			inactive		inactive	inactive	inactive	inactive		-2.86% [at 19 µM] (inactive)	
CN(C)/N=N/c1nc[nH]c1C(N)=O	inactive	inactive	inactive	inactive		inactive	inactive	inactive	inactive	inactive		
C=CC(=O)OCCCC	inactive	inactive	inactive	inactive		inactive		inactive	inactive			
Cc1ccc(N)c([N+](=O)[O-])c1	inactive	inactive	inactive	inactive		inactive	inactive	inactive	inactive	inactive		
CN(Cc1cnc2nc(N)nc(N)c2n1)c1ccc(C(=O)N[C@@H](CCC(=O)O)C(=O)O)cc1	inactive	inactive	inactive	inactive			inactive	inactive	172 nM (active) and 133 nM (active)	inactive		inactive
OC[C@H]1O[C@@H]2O[C@H]3[C@H](O)[C@@H](O)[C@@H](O[C@H]4[C@H](O)[C@@H](O)[C@@H](O[C@H]5[C@H](O)[C@@H](O)[C@@H](O[C@H]6[C@H](O)[C@@H](O)[C@@H](O[C@H]7[C@H](O)[C@@H](O)[C@@H](O[C@H]1[C@H](O)[C@H]2O)O[C@@H]7CO)O[C@@H]6CO)O[C@@H]5CO)O[C@@H]4CO)O[C@@H]3CO	inactive and 9.13 µM (active)	inactive	inactive	inactive		inactive	inactive	inactive	inactive			
CC1(C)NC(=O)N(c2ccc([N+](=O)[O-])c(C(F)(F)F)c2)C1=O	15.4 µM (active)	inactive	inactive	inactive		inactive		inactive	inactive	inactive		
CCO[Si](CCCNC(N)=O)(OCC)OCC	inactive	inactive	inactive	inactive		inactive	inactive	inactive	inactive	inactive		
O=Cc1ccccc1C=O	2.43 µM (active) and inactive	inactive	54.5 µM (active) and inactive	inactive		inactive	inactive	inactive	inactive	inactive		inactive
CCC/C=C/C=O	inactive	inactive	inactive	inactive		inactive	inactive	inactive	inactive			
C=CC(C)(O)CCC=C(C)C (configuration not stated)	inactive	inactive	inactive	inactive		inactive		inactive	inactive			
CN(C)C	inactive	inactive	inactive	inactive		inactive	inactive		inactive			
Nc1ccc2c(O)cc(S(=O)(=O)O)cc2c1	inactive	inactive	2.73 µM (active)	inactive		inactive		inactive	15.4 µM (active)			
c1ccc2c(c1)[nH]c1ccccc12	inactive	inactive	inactive	inactive		inactive	inactive		inactive			inactive
CC(=O)O[C@]1(C(C)=O)CC[C@H]2[C@@H]3C=C(Cl)C4=CC(=O)CC[C@]4(C)[C@H]3CC[C@@]21C	inactive	inactive	inactive	inactive		inactive	inactive	29.8 µM (active)	inactive			
Cc1ccc(C(C)(C)C)c(O)c1	inactive	inactive	inactive	inactive		inactive	inactive	inactive		inactive		
